From PubChem BioAssay
Rows were chosen to be rich in hits. Some 1.5% of all compounds tested hit in one or more screens of this group.
RAD54 branch = inhibitors of human RAD54 branch migration; Q92698; RAD54 Holliday junction branch migration, FAM/BHQ fluorescence; inhibition, % at 10.4 µM; actives 0.14% (n = 360,000); AID 602329;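 active means mean normalized replicate activity at least 40 and at least half of replicates scoring 40 or more; inconclusive means only one of the two criteria met; inactive means mean below 40 and under half of replicates reaching 40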;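 further: 0% = median of neutral control wells and 100% = median of positive control wells; inhibitors cause a drop in the FAM fluorescence signal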
Target sequence (Q92698 whole entry, looked up): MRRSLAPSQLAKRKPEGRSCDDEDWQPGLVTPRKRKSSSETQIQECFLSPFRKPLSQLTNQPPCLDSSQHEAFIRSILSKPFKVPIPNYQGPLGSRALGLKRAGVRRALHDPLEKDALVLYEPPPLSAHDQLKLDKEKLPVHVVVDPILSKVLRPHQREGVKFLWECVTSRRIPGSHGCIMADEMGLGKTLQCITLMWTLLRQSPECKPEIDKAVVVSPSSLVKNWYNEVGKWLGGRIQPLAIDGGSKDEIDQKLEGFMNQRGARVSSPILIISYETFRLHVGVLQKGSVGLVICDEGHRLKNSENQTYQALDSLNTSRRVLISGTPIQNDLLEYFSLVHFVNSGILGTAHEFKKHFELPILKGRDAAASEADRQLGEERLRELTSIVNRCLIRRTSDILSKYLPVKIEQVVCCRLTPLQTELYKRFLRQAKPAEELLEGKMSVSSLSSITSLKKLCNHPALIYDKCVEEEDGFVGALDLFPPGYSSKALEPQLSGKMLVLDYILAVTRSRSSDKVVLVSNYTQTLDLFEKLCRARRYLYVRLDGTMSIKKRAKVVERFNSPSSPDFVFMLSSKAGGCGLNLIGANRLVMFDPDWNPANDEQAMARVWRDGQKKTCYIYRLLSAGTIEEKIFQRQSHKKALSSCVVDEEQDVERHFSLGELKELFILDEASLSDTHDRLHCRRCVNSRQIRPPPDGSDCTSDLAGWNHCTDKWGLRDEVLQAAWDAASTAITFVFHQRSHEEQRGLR
FID counter = displaces DNA intercalator in HCV helicase counter-screen | DNA fluorescent intercalator displacement, fluorescence | AID 1845 | inhibition, % at 7.9 µM | actives 0.17% (n = 290,000); in the data active means inhibition above about 37%;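 further: 0% = vehicle and 100% = reference compound; higher means more ethidium bromide displaced from hairpin DNA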
RAD52 anneal inh = RAD52 (human) annealing inhibition; recombinant RAD52 DNA annealing, FRET fluorescence; inhibition, % at 18.7 µM; actives 0.46% (n = 360,000);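 active means every replicate showing at least 50% inhibition; inconclusive means mean inhibition at least 50% but not in every replicate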
miR122 inh = miR-122 inhibition in Huh7 cells | actives 0.3% (n = 340,000) | Huh7 miR-122 Renilla luciferase sensor, 48 h; neutral wells = 0, positive control = 100 | activation (reporter increase), % at 12.5 µM;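 active means mean replicate activation score at least 90 and every replicate individually at or above 90; inconclusive means only one of the two criteria met; inactive means neither criterion met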;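 further: higher luciferase means less miR-122 activity so hits act as miR-122 inhibitors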
NRP1-CendR mod = NRP-1/CendR interaction modulation; O14786; FAM-RPARPAR peptide binding to NRP-1, fluorescence polarization; inhibition, % at 25 µM; actives 0.85% (n = 360,000); AID 602438;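 active means inhibition or corrected inhibition above about 18%, plus a signal ratio from 0.5 to 1.5, limit read from the data, passing the limit was not always enough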
Glyco luc inh = N-linked glycosylation inhibition | D54 ERlucT glycosylation luciferase reporter, 24 h; percent of 100 nM tunicamycin response | AID 588692 | reporter increase, % at 12.5 µM | actives 0.23% (n = 360,000);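 active means mean luciferase reporter signal, scaled so untreated is 0 and the glycosylation-blocking control 100, at or above a set limit in every replicate; inconclusive means mean reaches the limit but not every replicate does; inactive means mean below the limit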;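 further: luciferase carries N-glycosylation sites so blocking glycosylation raises the light; 0% = median of neutral control wells and 100% = median of 100 nM tunicamycin wells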
* marks the source's active call; other numbers are inactive results; i = inactive; ? = inconclusive; . = no result given; [ ] = another dose, or the depositor's remark.

SMILES	RAD54 branch	FID counter	RAD52 anneal inh	miR122 inh	NRP1-CendR mod	Glyco luc inh
Cc1ccc(SCC(=O)OCC(=O)N(C)C2CCS(=O)(=O)C2)cc1C (configuration not stated)	-4.8	.	-4.6	8.9	51.0*	5.1
CCOCc1nnc(NC(=O)c2c(OC)cccc2OC)s1	15.9	-3.7	.	-5.9	20.3*	-0.2
O=C(c1coc2ccc(O)cc12)C1CC1	-5.1	-2.6	-4.3	.	19.1*	1.5
COc1cc(CN2CC3(CCN(C(=O)Nc4c(C)noc4C)CC3)c3c([nH]c4cc(OC)ccc34)[C@H]2CO)cc(OC)c1	.	.	-37.4	.	.	.
Cc1ccc(-c2ccc([C@H]3[C@H](CO)N4CCCCN(S(=O)(=O)c5cccc(C)c5)C[C@@H]34)cc2)cc1	1.6	.	50.4*	4.9[16.7 µM]	.	.
COc1ccc2c3c(n(C)c2c1)[C@H](CO)N(C(=O)C1CCOCC1)CC31CN(C(=O)C2CC2)C1	.	.	11.2	.	.	.
CC1=CC(C)(C)N(S(=O)(=O)c2ccc(C)cc2)c2ccc(C)cc21	-1.0	-14.3	.	72.7	4.1	3.9
COCC#Cc1ccc(CC[C@H]2O[C@H]3CC[C@H](CO)O[C@H]3C[C@@H]2n2cc(C(C)(C)O)nn2)cc1	.	.	1.7	.	.	.
N#Cc1cccc(-c2ccc(C3[C@H]4CNC[C@@H]3N4C(=O)Nc3ccc(Cl)cc3)cc2)c1 (some centres not stated)	.	.	-27.7	.	.	.
CC1CCCC(NS(=O)(=O)c2cc(Br)cnc2N)C1C (configuration not stated)	4.0	-20.3	-6.0	.	7.1	-1.3
CN1C(=O)[C@H]2[C@@H](/C=C/c3ccccc3)N3C(=O)CN(Cc4ccccn4)C(=O)[C@@]3(Cc3ccccc3)[C@H]2C1=O	-3.0	.	-9.5	1.0	28.9*	1.3
COc1ccc2c3c([nH]c2c1)[C@@H](CO)N(C(=O)C1CCC1)CC31CN(C(=O)c2ccccn2)C1	.	.	-7.4	.	.	.
C#CCOCCOCCOCCNc1nc(N2CCN(C(=O)[C@H](CCCCN)n3cc([C@@H](N)CC(N)=O)nn3)CC2)nc(N2CCN(C(=O)[C@H](CCCCN)n3cc([C@@H](N)CC(N)=O)nn3)CC2)n1	-21.1	.	61.3*	-2.6	-5.0	2.7
N#C[C@@H]1[C@H](c2ccccc2-c2cccc(F)c2)[C@H](CO)N1C(=O)NC1CCCC1	.	.	-12.4	.	.	.
CCCCn1c(CCNC(=O)c2ccco2)nc2ccccc21	7.3	-19.4	-17.5	3.3	-11.1	1.9
CN1C(=O)c2cc(NC(=O)Nc3ccc(Cl)cc3)ccc2OC[C@@H]2O[C@@H](CC(=O)NCCN3CCCCC3)CC[C@H]21	10.3	.	52.6*	-26.7[16.7 µM]	.	.
COc1ccc(OC)c2c1CCC2=O	3.6	1.8	.	-4.4	29.7*	2.8
COC(=O)c1cn(CC(=O)N2CCN(c3ccccc3)CC2)nn1	-8.8	.	5.3	.	.	.
C=CCn1c(=N)c(C#N)cc2c(=O)n3ccccc3nc21	.	5.0	.	-1.2	36.1*	0.7
COc1ccc2c3c([nH]c2c1)[C@@H](CO)N(C(=O)c1cccnc1)CC31CCN(C(=O)c2cccnc2)CC1	.	.	-6.5	.	.	.
CC1Cc2ccccc2N1S(=O)(=O)c1cccc(C(=O)N2CCN(c3ncccn3)CC2)c1 (configuration not stated)	.	-36.5	3.8	.	35.0*	-12.4
CC(=O)N1c2ccc(S(=O)(=O)N3CCC(C(=O)Nc4cc(C)cc(C)c4)CC3)cc2CC1C (configuration not stated)	12.5	-54.9	-21.4	-2.7	5.9	-0.6
CN(Cc1ccccc1)C(=O)c1[nH]cnc1C(=O)NCc1ccc(CNC(=O)OC(C)(C)C)cc1	1.6	.	-10.6	-3.3	30.1*	-2.3
C[C@H](CO)N1C[C@H](C)[C@@H](CN(C)C)Oc2ccc(NS(=O)(=O)c3ccc(F)cc3)cc2C1=O	8.3	.	-5.6	-0.6[16.7 µM]	.	.
C[C@H](CO)N1C[C@H](C)[C@@H](CN(C)C(=O)Nc2ccc3c(c2)OCO3)OCCCC[C@H](C)Oc2ccc(NS(=O)(=O)c3ccc(F)cc3)cc2C1=O	-5.2	.	.	-4.4[16.7 µM]	.	.
SMILES	RAD54 branch	FID counter	RAD52 anneal inh	miR122 inh	NRP1-CendR mod	Glyco luc inh
COc1cc2nc(N(CCN(C)C)C(=O)c3ccc4ccccc4c3)sc2cc1OC	12.0	21.2	.	-0.7	7.9	-2.2
Cc1cc2cc(C#N)c(NCCNC(=S)NCCCN3CCOCC3)nc2cc1C	.	6.7	30.8	.	15.8	2.5
CC(C)NC(=O)N(C)C[C@H]1Oc2ccc(NC(=O)Nc3ccc4c(c3)OCO4)cc2CC(=O)N([C@H](C)CO)C[C@@H]1C	3.3	.	-4.9	-3.2[16.7 µM]	.	.
NC(N)=NC(N)=Nc1cccc2ccccc12	9.8	-1.4	-4.2	-7.5	-18.8	6.2
C[C@H]1CN([C@@H](C)CO)C(=O)c2cccc(NC(=O)C3CCCCC3)c2O[C@@H]1CN(C)S(=O)(=O)c1ccc(Cl)cc1	3.5	.	2.1	9.1[16.7 µM]	.	.
Cc1ccc(S(=O)(=O)Nc2cccc(-c3cn4ccsc4n3)c2)cc1	1.0	-9.0	.	142.3*	2.2	3.8
C[C@@]12C(=O)Nc3ccc(Cl)cc3C(=O)N1[C@H]1c3ccccc3OC[C@@H]1[C@@H]2c1ccccc1	-3.6	.	.	-3.5	9.5	27.6*
CSc1ccccc1C(=O)N1CCC(CCC(=O)NCc2ccc(F)cc2)CC1	-3.5	-42.2	-8.3	.	30.6*	3.6
O=C1CN(S(=O)(=O)Cc2ccccc2)C[C@@H]2[C@@H](c3ccc(C#Cc4cccnc4)cc3)[C@@H](CO)N12	.	.	-9.0	.	.	.
CCN1CCN(c2cc(C)c3cc(NC(=O)c4ccc(C)c(C)c4)ccc3n2)CC1	25.5	18.8	0.5	-0.7	-3.5	-11.2
CC(/C=N/Nc1nnc(C)c(=O)[nH]1)=C\c1ccccc1	-3.4	-9.4	-11.5	.	23.9*	1.8
O=C(C1CCN(S(=O)(=O)c2ccc(Br)s2)CC1)N1CCc2ccccc21	-0.8	-7.9	.	-0.6	43.3*	-1.6
C[C@H](CO)N1C[C@H](C)[C@H](CN(C)C(=O)Nc2ccc(F)cc2)Oc2ccc(NC(=O)Nc3ccc(C(F)(F)F)cc3)cc2C1=O	-5.3	.	-18.1	-3.4[16.7 µM]	.	.
CSc1ccc(/C=C(/NC(=O)c2ccccc2)C(=O)NCCCn2ccnc2)cc1	6.1	-1.3	-1.1	112.8*	8.3	0.1
COc1ccccc1-c1cn(CC[C@@H]2CC[C@H](NC(=O)c3cnccn3)[C@H](CO)O2)nn1	-1.9	.	-19.6	.	.	.
CCOC(=O)Cn1c(=NC(=O)c2ccc([N+](=O)[O-])s2)sc2ccccc21	.	1.3	-47.8	.	56.3*	-0.1
O=C(Nc1ccc2c(c1)OCO2)N1C[C@@H]2N[C@H](C1)C2c1ccc(C=Cc2ccccc2)cc1 (some centres not stated)	.	.	79.2*	.	.	.
C[C@@H]1CN([C@H](C)CO)S(=O)(=O)c2ccc(C#CC(C)(C)O)cc2O[C@H]1CN(C)C(=O)C1CC1	.	.	.	-8.3[16.7 µM]	.	.
C[C@@H](O)C1NC(=O)[C@H](CCCCN)NC(=O)c2cc([N+](=O)[O-])cc(F)c2NCCCC[C@@H](C(N)=O)NC1=O (some centres not stated)	54.4*	9.6	.	2.3	5.6	0.8
O=C(O)C[C@@H]1CC[C@@H](NC(=O)Nc2ccccc2)[C@H](CO)O1	4.5	.	-3.6	.	.	.
